The list is not random: actives were taken first. Their share in the collection is about 2.4%.
CHO-K1 Ca PAM – M1 PAM counterscreen hit in parental CHO-K1 cells; ATP EC20, Fluo-8 calcium fluorescence; 0% at ATP EC20, 100% at ATP max; activation, % at 3 µM; actives 0.02% (n = 360,000); AID 602247;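 active means activation above the run cutoff, the mean activation of all test compounds plus 3 SD, cut at about 40% in these data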;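 further: peak over basal fluorescence ratio in a 140 s read after ATP addition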
M1 antag – antagonists of human M1 muscarinic receptor | CHO-K1 hM1, Fluo-8 calcium fluorescence, ACh EC80 antagonist | inhibition, % at 3 µM | actives 1.3% (n = 360,000);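 active means percent inhibition above its own plate's cutoff, namely the mean of that plate's compound wells plus 3 SD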;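 further: peak over basal fluorescence ratio during 140 s after agonist addition; 0% = ACh EC80 plus DMSO and 100% = DMSO alone without agonist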
Target sequence (P11229 whole entry, looked up): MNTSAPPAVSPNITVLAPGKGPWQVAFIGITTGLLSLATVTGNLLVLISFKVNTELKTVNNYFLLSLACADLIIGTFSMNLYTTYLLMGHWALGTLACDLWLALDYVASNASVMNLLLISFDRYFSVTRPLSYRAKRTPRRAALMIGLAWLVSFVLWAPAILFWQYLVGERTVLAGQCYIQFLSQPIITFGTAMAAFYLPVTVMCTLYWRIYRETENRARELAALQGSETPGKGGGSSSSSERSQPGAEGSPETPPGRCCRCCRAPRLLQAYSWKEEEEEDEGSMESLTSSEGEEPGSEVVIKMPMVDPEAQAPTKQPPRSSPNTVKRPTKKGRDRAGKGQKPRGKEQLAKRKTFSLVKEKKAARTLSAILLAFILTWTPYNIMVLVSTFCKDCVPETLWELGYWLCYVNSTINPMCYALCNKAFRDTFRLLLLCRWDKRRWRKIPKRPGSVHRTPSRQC
CHO-K1 Ca antag – nonselective inhibitor or artifact in parental CHO-K1 cells | ATP-induced calcium, Fluo-8 fluorescence | inhibition, % at 3 µM | actives 0.6% (n = 360,000);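 active means inhibition above a per-plate cutoff, the plate's mean sample inhibition plus 3 SD, cut at about 24% in these data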;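 further: 0% = DMSO plus EC80 ATP and 100% = DMSO alone without ATP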
CHRM1 agonist – agonists of human M1 muscarinic receptor; P11229; CHO-K1 hM1, Fluo-8 calcium fluorescence, agonist mode; 0% DMSO, 100% acetylcholine EC100; activation, % at 3 µM; actives 0.33% (n = 360,000);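 active means activation above the run's mean compound activation plus 3 SD, cut at about 16% in these data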;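 further: peak over basal fluorescence ratio within a 140 s kinetic read after compound addition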
M1 ag parental – M1 agonist counterscreen hit in parental CHO-K1 cells; Fluo-8 calcium fluorescence; scaled to maximal ATP response, vehicle zero; activation, % at 3 µM; actives 0.48% (n = 360,000); AID 602248; in the data active means activation above about 15%;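 further: untransfected CHO-K1 host cells lacking M1 receptor as counterscreen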
M1 PAM – human CHRM1 positive allosteric modulation | CHO-K1 hM1, Fluo-8 calcium fluorescence, ACh EC20; 0% = ACh EC20, 100% = maximal ACh | activation, % at 3 µM | P11229 | actives 0.088% (n = 360,000) | AID 588819; in the data active means activation above about 19%, passing the limit was not always enough
The depositor's hits bear a star; . = no result given.

SMILES | CHO-K1 Ca PAM | M1 antag | CHO-K1 Ca antag | CHRM1 agonist | M1 ag parental | M1 PAM
Brc1ccc(-c2cnc3n2CCCC3)cc1 | 5 | 9 | 0 | -5 | 1 | -18
CCOCCCNS(=O)(=O)c1cc2[nH]c3c(c2cc1C)C(=O)CC(C)(C)C3 | 12 | -3 | -15 | -6 | 4 | 4
Cc1nnc(NC(=O)c2sc3nc(-c4cccs4)cc(C(F)(F)F)c3c2N)s1 | 1 | 39* | 22 | 52* | 20* | -23
CCNC(=S)Nc1ccc(OCc2nc3ccccc3s2)cc1 | 12 | 4 | -8 | -8 | 2 | -9
Cc1cc(C)cc(N2C(=O)C3CCCN3C2=S)c1 (stereo unspecified) | 15 | -13 | -7 | -5 | 17* | 9
CCOC(=O)C1(CC2CCCCO2)CCN(Cc2cc3ccccc3[nH]2)CC1 (stereo unspecified) | -8 | 29* | 9 | 62* | 57* | -32
c1ccc2c(OCCCN3CCCCCC3)cccc2c1 | 7 | -7 | -4 | -7 | 0 | 3
CCOc1ccc(NCc2cccn2-c2nnc(N3CCC(C(=O)NCCCN4C(C)CCCC4C)CC3)s2)cc1 (stereo unspecified) | 22 | 78* | -10 | -6 | 1 | -22
Fc1ccc(-[n+]2nc(Nc3ccccc3)sc2-c2c(Cl)cccc2Cl)cc1 | 2 | 22 | -7 | -2 | 15* | -20
CCc1noc(C)c1C(=O)OCC(=O)NCc1ccccc1OC | 14 | -12 | -10 | -1 | -1 | 12
CCc1ccc(NC(=O)C(CC)c2ccccc2)cc1 (stereo unspecified) | 24 | 17 | -4 | 26* | 19* | -6
CCOC(=O)C1CCCN(c2cc(=O)n(-c3ccccc3Cl)c(=O)[nH]2)C1 (stereo unspecified) | 5 | -5 | 12 | 29* | 0 | -4
COC(=O)c1cccc(NC(=O)Nc2ccc(Cl)cc2)c1 | -6 | 38* | 11 | 5 | 14 | -20
O=c1c2ccccc2ncn1-c1ccc([N+](=O)[O-])cc1[N+](=O)[O-] | -20 | 2 | 2 | 6 | 19* | -8
COc1cc2c(=O)n(CCC(=O)NCC3CCCO3)c(=O)n(CC(=O)Nc3ccc(F)cc3)c2cc1OC (stereo unspecified) | 8 | -8 | -14 | -4 | 0 | 6
COc1ccc(Oc2c(C)oc3c(CN(C)C)c(O)ccc3c2=O)cc1 | 10 | 32* | -15 | -14 | 0 | -22
c1ccc(Cn2c(-c3ccccc3)c[n+]3c2SCCC3)cc1 | 20 | 98* | -10 | -9 | 1 | -25
CC1(C)CC(=O)C2=C(C1)N=C1SCCC(=O)N1C2c1ccccc1 (stereo unspecified) | 0 | 36* | -11 | -8 | 0 | -15
COc1ccc(-c2cc(C(F)F)n3ncc(C(=O)N4CCSCC4)c3n2)cc1 | -6 | 27* | 15 | -5 | -1 | -9
Cc1[nH]n(C(N)=S)c(=O)c1N=Nc1cccc([N+](=O)[O-])c1C | -3 | 0 | 10 | 8 | 26* | 6
CC1CCCN(CC(=O)Nc2cc(S(=O)(=O)N3CCOCC3)ccc2N2CCCC2)C1 (stereo unspecified) | -2 | 38* | -7 | -8 | 0 | -21
CCC(C(=O)NCCC(C)C)n1ccc2cc(S(=O)(=O)N3CCCCC3)ccc21 (stereo unspecified) | -19 | 45* | 13 | 1 | 13 | -20
COc1cc(/C=C2\S/C(=N/S(=O)(=O)c3ccc(C)cc3)NC2=O)c([N+](=O)[O-])cc1OC | 9 | -4 | 1 | 1 | 2 | 6
CCOC(=O)c1ccc(CNCc2ccc(C)cc2)cc1 | 15 | 66* | -14 | -10 | 1 | -24
Cc1cccn2c(=O)c(/C=C(\C#N)C(N)=O)c(N3CCN(Cc4ccc5c(c4)OCO5)CC3)nc12 | -2 | 70* | 10 | -8 | 1 | -27
SMILES | CHO-K1 Ca PAM | M1 antag | CHO-K1 Ca antag | CHRM1 agonist | M1 ag parental | M1 PAM
CC1CCCN(CCCOc2ccc(Cl)cc2Br)C1 (stereo unspecified) | 23 | 13 | -2 | -13 | 1 | -17
O=C(CN1CCOCC1)NN=C(c1ccccc1)c1ccccc1 | 24 | -4 | -16 | -4 | 1 | 10
Cc1ccccc1C(=O)Nc1ccc(-c2nc3ccc(C(=O)c4ccccc4)cc3[nH]2)cc1 | -8 | 28* | 34* | -3 | 2 | -9
CSCCC(NC(=O)c1ccccc1Cl)C(=O)NNC(=O)c1ccncc1 (stereo unspecified) | 3 | -2 | -1 | -1 | 0 | 4
CN(CC(=O)Nc1ccc(F)c(F)c1F)C(=O)c1n[nH]c(=O)c2ccccc12 | 8 | -5 | -16 | -2 | 1 | 3
CC(=O)Nc1cccc(C(=O)NNC(=O)c2ccccc2-n2cccc2)c1 | -4 | 1 | -13 | 0 | 0 | 3
CN(C)c1ccc(/C=N/NC(=O)CNC(=O)c2ccc3c(c2)OCCO3)cc1 | 24 | -1 | -3 | -7 | 0 | 0
O=C(COC(=O)/C=C/c1ccc(Cl)c(Cl)c1)NC1CCCC1 | 14 | -19 | -2 | 0 | 1 | 15
Cc1cc(C)n2nc(SCC(=O)N3CCN(c4ccccc4)CC3)nc2n1 | 11 | -3 | -12 | -4 | 1 | 5
Cc1ccn2c(Cc3ccccc3)c(-c3ccc(F)cc3)nc2c1 | 15 | -5 | -4 | -9 | 0 | 0
Cc1ccccc1-n1c(SCC(=O)N2CCCC2)nnc1-c1ccccn1 | 18 | -37 | -12 | 1 | 0 | 22*
Nc1cc(S(=O)(=O)N2CCOCC2)ccc1Oc1cccc(Br)c1 | -3 | 2 | 24* | 1 | 3 | 9
CC1(OC(=O)C2CCCC2)C(=O)C=C2C=C(c3ccsc3)N(CC3CC3)C=C2C1=O (stereo unspecified) | -11 | 67* | 7 | -13 | 0 | -39
COc1ccc(CNC(=O)[C@H](C)NC(=O)C2CCN(S(=O)(=O)c3ccc(F)cc3)CC2)cc1 | 26 | -2 | -11 | -3 | 1 | 5
Cc1cc(C(=O)COc2ccc(C#N)cc2)c(C)n1-c1ccc2c(c1)OCO2 | -6 | 3 | 32* | -9 | 0 | -10

Bioassay records deposited in PubChem BioAssay by The Scripps Research Institute Molecular Screening Center.
